The source of these data is PubChem BioAssay.

Unmarked numbers belong to inactive results. No rule for the calls is given here.

Pantothenate synthetase (Mycobacterium tuberculosis (strain ATCC 25618 / H37Rv)), sequence (P9WIL5 whole entry, looked up): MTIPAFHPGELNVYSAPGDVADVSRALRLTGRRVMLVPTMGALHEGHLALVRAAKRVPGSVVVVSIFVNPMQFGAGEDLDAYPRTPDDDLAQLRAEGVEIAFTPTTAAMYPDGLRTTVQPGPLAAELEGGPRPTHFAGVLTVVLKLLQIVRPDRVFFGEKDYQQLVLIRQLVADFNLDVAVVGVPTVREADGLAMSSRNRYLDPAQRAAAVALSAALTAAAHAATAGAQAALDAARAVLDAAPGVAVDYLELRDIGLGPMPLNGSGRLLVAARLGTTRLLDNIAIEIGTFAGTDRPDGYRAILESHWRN

The assay addresses Pantothenate synthetase (Mycobacterium tuberculosis (strain ATCC 25618 / H37Rv)) (UniProt P9WIL5). Briefly: Recombinant Mtb pantothenate synthetase (PanC) inhibitors, coupled enzyme, confirmatory (AID 375).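 Also: 0% = full reaction with vehicle and 100% = no enzyme background.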 To be noted: coupled enzyme assay; at 10 µM, stronger effect = higher value.
For orientation: inhibition means how much of the control response was suppressed. For `CCCCCn1c(=O)[nH]c2cc(C(=O)NCCCN3CCCCC3)ccc2c1=O`, the inhibition was 3%.

As for `O=C(CCN1CCOCC1)Nc1cccc(Br)c1`, the inhibition was 10%.

As to `N#CC(C(=O)C1CCCCC1)c1nc2ccccc2[nH]1` (stereo not drawn), the inhibition was 0%.

`COc1ccc(/C(O)=C2/C(=O)C(=O)N(CCN(C)C)C2c2ccccn2)cc1OC` (stereo not drawn): the inhibition is 0%.

In the case of `CCOC(=O)c1[nH]c2ccccc2c1NC(=O)CCN1CCN(C(=O)OCC)CC1`, the inhibition is 0%.

As for `CCOC(=O)C1CCCN(C(=O)c2cc3c(C)nc4ccccc4c3o2)C1` (stereo not drawn), the inhibition is 7%.

For `CCOC(=O)C(C)On1c(SC(C)C(=O)OCC)nc2ccccc2c1=O` (stereo not drawn), the inhibition was 0%.

As for `Clc1ccc(CSc2nnc(Cn3cnc4ccccc43)o2)cc1`, the inhibition is 0%.

Take `CCn1c(SCC(=O)NC)nnc1C(C)C`: the inhibition is 2%.

As to `O=C(Nc1ccc(N2CCOCC2)cc1)c1cc2ccccc2o1`, the inhibition is 0%.

With `CCOC(=O)N1CCC(NC(=O)CCC(=O)N2CC(C)Oc3ccc(Cl)cc32)CC1` (stereo not drawn), the inhibition is 2%.

In the case of `COC(=O)Cn1c2ccccc2c2nc(C)sc21`, the inhibition was 0%.

As to `O=c1[nH]c(NCc2ccco2)nnc1Cc1ccccc1Cl`, the inhibition was 0%.

On to `CO[C@H]1C=CO[C@@]2(C)Oc3c(C)c(O)c4c(O)c(c(C=NN5CCN(C)CC5)c(O)c4c3C2=O)NC(=O)C(C)=CC=C[C@H](C)[C@H](O)[C@@H](C)[C@@H](O)[C@@H](C)[C@H](OC(C)=O)[C@@H]1C`, for which the inhibition was 3%.

For `CN1/C(=C\C(=O)Nc2cccnc2)c2ccccc2CC1(C)C`, the inhibition is 3%.

As to `O=C(Nc1ccccc1C(=O)N1CCOCC1)c1cccc(S(=O)(=O)N2CCCC2)c1`, the inhibition was 0%.

Regarding `COc1cc(OC)cc(-c2nc3nc(C)c(CCC(=O)O)c(C)n3n2)c1`, the inhibition was 0%.

Take `CCCC(=O)N1c2ccccc2NC2=C(C(=O)CCC2)C1c1ccc(F)cc1` (stereo not drawn): the inhibition is 5%.

Turning to `CC(NC(=O)c1ccco1)c1ccc2c(c1)OCCO2` (stereo not drawn), the inhibition was 0%.

Consider `NC(N)=NS(=O)(=O)c1ccc(N)cc1`, for which the inhibition is 0%.

As to `COC(=O)Cn1c(=O)c2c(nc3n2CC(C)CN3c2ccc(C)c(C)c2)n(C)c1=O` (stereo not drawn), the inhibition was 4%.

As for `CCCCCCc1ccc(-c2ncc(N)cn2)cc1`, the inhibition is 0%.

`COC(=O)Cc1c(C)nc2nc[nH]n2c1=O`: the inhibition is 0%.
